Measured values reported in PubChem BioAssay AID1578 (Sanford-Burnham Center for Chemical Genomics, 2009).
Among all 290,000 compounds or so, about 3,000 (1%) were called active. Cut-off read from the data, not from the text of the source: active = inhibition mostly above about 36% (no sharp cut-off); inactive = mostly below about 34%. Only a selection was taken, and actives are over-represented in it overall.

Assay: inhibition of NOD1-driven NF-kB reporter – cell-based, luminescence, uHTS, primary screen (AID 1578);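 note: HEK-293T reporter cells stimulated with the NOD1 agonist gamma-tri-DAP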
Settings: NOD1-driven NF-kB luciferase reporter cells, at 4 µM, active compounds read high

inhibition, active:
COc1ccc(C(=O)/C=C/C(=O)N(CC(=O)NCCC(C)C)Cc2cccs2)c(O)c1 86.8%
C=CCn1c2ccccc2c2nnc(SCCCn3c(=O)[nH]c4ccccc43)nc21 60.9%
C=CCNC(=S)N/N=C/c1ccc(C(F)(F)F)cc1 52.7%
CN(c1ncnc(N)c1[N+](=O)[O-])C1CCS(=O)(=O)C1 (stereo unspecified) 58%
Cc1ccc(C(=O)CSc2nnc3c4ccccc4nc(C(C)(C)C)n23)cc1 92.5%

inhibition, inactive:
COc1ccc(NC(=O)CSc2ccc(-c3sc(C)nc3C)nn2)cc1 -17.2%
O=C(Nc1ccccn1)c1ccc(Br)c(S(=O)(=O)N2CCCCC2)c1 -25.4%
CC(=O)c1cccc(NC(=O)Nc2ccc(C(=O)N3CCOCC3)cc2)c1 5.9%
O=C(Nc1ccn(Cc2cccc3ccccc23)n1)c1cccnc1 7.1%
CN(C)c1oc(/C=C/c2cccs2)nc1S(=O)(=O)c1ccccc1 32.1%
CNC(=O)C(=O)NCC1OCCN1S(=O)(=O)c1ccc(C)cc1 (stereo unspecified) -22.7%
Cc1nn(Cc2ccccc2)c(C)c1NC(=O)c1cc2nc(-c3ccco3)cc(C(F)(F)F)n2n1 -2%
c1ccc(C2=NNC(=NC3CC3)SC2)cc1 59.6%
Nc1ccc(S(=O)(=O)Nc2nc3ccccc3o2)cc1 -21.3%
O=C(N/N=C/c1ccc(N2CCOCC2)cc1)c1ccccn1 0%
Cc1nn(-c2ccccc2Cl)c(Cl)c1/C=N/Nc1cccc(C(=O)O)c1 19.9%
Nn1cc(-c2ccccc2)nc1SCC(=O)NCC1CCCO1 (stereo unspecified) -25.8%
O=S(=O)(Nc1ccc(N=Nc2ccc(O)c3ccccc23)cc1)c1ccccc1 13%
CCN1C=C(Cc2cccs2)C2=C(C1)C(c1cccs1)C(C#N)=C(N)O2 (stereo unspecified) 30.4%
c1ccc(-c2cnc(-c3cccnc3)o2)cc1 -16.8%
c1ccc2nc(-c3ccc(N4CCOCC4)cc3)ccc2c1 11%
COc1ccc(-c2csc(NC(=O)CCS(=O)(=O)c3ccccc3)n2)c(OC)c1 -13.4%
COc1ccc(/C=N/Nc2ccc(C(=O)O)cc2)cc1OC -8.6%
O=C(Nc1nc(-c2nc3ccccc3s2)cs1)c1ccc(S(=O)(=O)N2CCOCC2)cc1 47.5%
COCCn1c(Cc2ccccc2)nnc1SCC(=O)Nc1cc(C)on1 -22.5%
CCOC(=O)c1cnn(-c2ccccc2)c1-n1cccc1C(=O)C(=O)N(C)C -12.4%
